VACV Venus inh = vaccinia inhibition (Venus reporter); Potency, µM (titrated, usually from 36.5 µM), without a hit: top-dose activity change, negative = inhibition, most hits filed as inhibitors; Vaccinia virus Venus reporter expression, fluorescence; 330,000 tested, 0.46% active; calls by dose curve; tested in A549 cells; also: nearly all actives have a fitted effect of over 30% in size
Vaccinia mCherry = vaccinia inhibition (mCherry reporter). Vaccinia virus mCherry reporter infection, fluorescence. Potency, µM (series often up to 36.5 µM), for inactives: at the top dose activity change, negative = inhibition, actives largely listed as inhibitors. 310,000 tested, 0.63% active. AID 720579; calls by dose curve; tested in A549 cells; also: nearly all actives have a fitted effect of over 35% in size
Sm TGR inh = blocks Schistosoma mansoni thioredoxin glutathione reductase; purified TGR, DTNB reduction, TNB absorbance 405 nm; Potency, µM (highest dose often 114 µM), without a hit: at the highest dose activity change, negative = inhibition, usual class: inhibitors; 360,000 tested, 3% active; active = well fitted inhibition curve with a large enough effect; inconclusive = small, poorly fitted or top-dose-only effect; inactive = no such curve, though single readings can be large or run the other way; also: nearly all actives have a fitted effect of over 60% in size
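TGR 20 nM + NADPH 100 uM (dispensed conc.), cpd preinc 15 min RT; start with NADPH (500 uM addition) then DTNB (15 mM addition). Kinetic TNB absorbance, 405 nm filter. Four-parameter Hill fit across titration.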
FMDV inh = blocks foot and mouth disease virus; FMDV antiviral cell-based qHTS; Potency, µM (titrated, usually from 57.9 µM), without a hit: top-dose activity change, negative = inhibition, usual class: inhibitors; 410,000 tested, 1.2% active; AID 1159524; calls by dose curve; tested in HEK293T cells; also: read-out not given here; nearly all actives have a fitted effect of over 45% in size
Lassa entry inh = inhibitors of Lassa virus binding or cell entry; Lassa virus pseudotype entry inhibition, cell reporter; Potency, µM (titrated, usually from 37.9 µM), inactives show at the highest dose activity change, negative = inhibition, most hits filed as inhibitors; 300,000 tested, 1.2% active; calls by dose curve; tested in HEK293 cells; also: nearly all actives have a fitted effect of over 50% in size
Marburg entry inh = Marburg virus entry inhibition | Marburg virus pseudotyped entry inhibition, cell reporter | Potency, µM (top dose mostly 37.8 µM), without a hit: at the highest dose activity change, negative = inhibition, usual class: inhibitors | 300,000 tested, 1.8% active; calls by dose curve; tested in HEK293 cells
Active calls of the source: *; [ ] = remark or other dose. Sampled rows, rich in hits. Any-hit rate of the full collection: about 5.4%. % is scaled to controls: 0 for no effect and ±100 for the full control effect; potency is read from the fitted curve at half-maximal effect.

Results for COc1ccccc1C(=O)O/N=C(\N)c1ccccn1 ?
VACV Venus inh: 15%; Vaccinia mCherry: inactive; Sm TGR inh: -4%; FMDV inh: -17%; Lassa entry inh: inconclusive; Marburg entry inh: 3.5µM*

Results for CCOc1ccc(-n2c(-c3ccccc3)c[n+]3c2CCC3)cc1 ?
VACV Venus inh: 2%; Vaccinia mCherry: -9%; Sm TGR inh: 10%; FMDV inh: inconclusive; Lassa entry inh: inconclusive; Marburg entry inh: inconclusive

What do the screens show for `O=C(Nc1ccc2[nH]ccc2c1)c1ccccc1`?
VACV Venus inh: 0%[7.34 µM]; Vaccinia mCherry: -1%[7.34 µM]; Sm TGR inh: 6%; FMDV inh: -48%; Lassa entry inh: 2.8µM*; Marburg entry inh: 6.3µM*

What do the screens show for `CC(C)(C)c1ccc(NNC(=O)C2CCC2)cc1`?
VACV Venus inh: -8%; Vaccinia mCherry: -23%; Sm TGR inh: 45µM*; FMDV inh: -19%; Lassa entry inh: -1%[46.1 µM]; Marburg entry inh: inconclusive

Results for N#C/C(=C(\O)Cc1ccccc1)c1nc2ccccc2[nH]1 ?
VACV Venus inh: inconclusive; Sm TGR inh: -6%; FMDV inh: 11%; Lassa entry inh: -2%; Marburg entry inh: -10%

How did O=C(CCS(=O)(=O)c1ccccc1)N(CCCN1CCOCC1)c1nc2c(F)cccc2s1 do in these assays?
VACV Venus inh: inconclusive; Vaccinia mCherry: -4%; Sm TGR inh: 11µM*; FMDV inh: 40µM*; Lassa entry inh: inconclusive; Marburg entry inh: inconclusive

How did COc1ccccc1N1CCN(c2nnc(-c3ccc(F)cc3)c3ccccc23)CC1 do in these assays?
VACV Venus inh: -27%; Sm TGR inh: -1%; FMDV inh: 20µM*; Lassa entry inh: -3%; Marburg entry inh: 2%

What do the screens show for `CC(=O)c1ccc(F)c(-c2cc(C)cc3c2OC(CNC(=O)C[C@@H]2C[C@@H](C)NC(=S)N2)C3)c1` (stereo partly drawn)?
VACV Venus inh: -6%; Vaccinia mCherry: -19%; FMDV inh: -9%

How did O=C(CCS(=O)(=O)c1ccccc1)N(CCCN1CCOCC1)c1nc2ccc(F)cc2s1 do in these assays?
Sm TGR inh: 13µM*; FMDV inh: 1%

How did Cc1ccc(S(=O)(=O)C(CNS(=O)(=O)c2ccc(F)c(C(F)(F)F)c2)c2ccco2)cc1 (stereo not drawn) do in these assays?
VACV Venus inh: -22%; Vaccinia mCherry: -21%; Sm TGR inh: 0.32µM*; FMDV inh: 59%; Lassa entry inh: -15%[46.1 µM]

Results for COc1ccc(N2CCN(c3ncnc4c3cnn4C)CC2)cc1 ?
VACV Venus inh: -12%; Vaccinia mCherry: -13%; Sm TGR inh: 0%; FMDV inh: inconclusive; Lassa entry inh: -11%[46.1 µM]

Results for COc1ccccc1Oc1ccc2c(c1)C(=O)N(c1cccc(O)c1)C2=O ?
VACV Venus inh: -6%; Vaccinia mCherry: -15%; Sm TGR inh: 7%; FMDV inh: 2%; Lassa entry inh: inconclusive; Marburg entry inh: 10%

How did COc1ccc(/C=C2\CN(Cc3ccccc3)C/C(=C\c3ccc(OC)cc3)C2=O)cc1 do in these assays?
VACV Venus inh: -9%; Vaccinia mCherry: -14%; Sm TGR inh: 8%; FMDV inh: inconclusive; Lassa entry inh: 7.9µM*; Marburg entry inh: inconclusive

How did Cc1cc2oc(=O)sc2cc1NS(=O)(=O)c1ccccc1 do in these assays?
VACV Venus inh: -9%; Vaccinia mCherry: inconclusive; Sm TGR inh: 3%; FMDV inh: 6%; Lassa entry inh: 11µM*; Marburg entry inh: -1%[46.1 µM]

What do the screens show for `COc1ccc(NC(=O)CN(C)S(=O)(=O)c2ccc(C(=O)N3CCOCC3)s2)cc1`?
VACV Venus inh: 5%; Vaccinia mCherry: -5%; Sm TGR inh: -2%; FMDV inh: -18%; Lassa entry inh: 11%[46.1 µM]

How did Cc1ccc(N2CC(NC(=O)c3cccs3)CC2=O)cc1C (stereo not drawn) do in these assays?
VACV Venus inh: -14%[7.34 µM]; Vaccinia mCherry: -15%[7.34 µM]; Sm TGR inh: 6%; FMDV inh: -13%; Lassa entry inh: 1%[46.1 µM]

How did CCOC(=O)c1c(-c2ccc(C)cc2)csc1NC(=O)c1nc(SCC)ncc1Cl do in these assays?
VACV Venus inh: 0%; Vaccinia mCherry: -14%; Sm TGR inh: 8%; FMDV inh: inconclusive; Lassa entry inh: 17%[46.1 µM]; Marburg entry inh: 20%[46.1 µM]

What do the screens show for `COC(=O)C1=C(C)NC(C)=C(C(=O)OC)C1c1ccc(-c2cccc([N+](=O)[O-])c2)o1`?
Sm TGR inh: 40µM*; FMDV inh: -1%

Results for Cc1cc(-c2nn3c(-c4ccccc4)nnc3s2)c2ccccc2n1 ?
Sm TGR inh: 4%; FMDV inh: -14%; Lassa entry inh: -1%; Marburg entry inh: -10%

Results for O=C(C1CCN(C2CC(=O)N(c3ccc(Cl)cc3)C2=O)CC1)N1CCOCC1 (stereo not drawn) ?
VACV Venus inh: -6%; Sm TGR inh: 14µM*; FMDV inh: -5%; Lassa entry inh: 2%; Marburg entry inh: 0%

Results for CC(C)OCCCn1c(=O)c2ccccc2n2c(-c3ccccc3)nnc12 ?
VACV Venus inh: 4%; Vaccinia mCherry: -4%; Sm TGR inh: 25%; FMDV inh: -15%; Lassa entry inh: 1%[46.1 µM]; Marburg entry inh: -14%[46.1 µM]

Results for CCN(CC)c1ccc(NC(=S)NC(=O)c2ccco2)cc1 ?
VACV Venus inh: -17%; Vaccinia mCherry: -26%; Sm TGR inh: 11µM*; FMDV inh: 18%; Lassa entry inh: inconclusive; Marburg entry inh: 0%

Results for O=C(NC(=S)Nc1ccc(S(=O)(=O)N2CCCCCC2)cc1)c1cccs1 ?
VACV Venus inh: -20%; Vaccinia mCherry: -19%; Sm TGR inh: inconclusive; FMDV inh: -9%; Lassa entry inh: 21%; Marburg entry inh: inconclusive

What do the screens show for `CN1c2ccccc2-c2nc(SCC(=O)Nc3ccccc3)ncc2S1(=O)=O`?
VACV Venus inh: -9%; Vaccinia mCherry: -6%; Sm TGR inh: -1%; FMDV inh: -30%; Lassa entry inh: -14%[46.1 µM]

How did O=C(c1ccccc1C(=O)N1CCN(c2ccc(F)cc2)CC1)N1CCN(c2ccc(F)cc2)CC1 do in these assays?
VACV Venus inh: -24%; Vaccinia mCherry: -23%; Sm TGR inh: -9%; FMDV inh: 22µM*; Lassa entry inh: inconclusive; Marburg entry inh: inconclusive

What do the screens show for `C=CCN=C1NN=C(c2cc(C)n(CCOC)c2C)CS1`?
VACV Venus inh: -5%; Vaccinia mCherry: -2%; Sm TGR inh: -29%; FMDV inh: 4.5µM*; Lassa entry inh: inconclusive; Marburg entry inh: inconclusive

Results for O=C(COC(=O)/C=C/c1ccc(Cl)c(Cl)c1)NC1CCCC1 ?
Sm TGR inh: -1%; FMDV inh: -4%

How did CC(=O)c1ccc(OC(=O)C2c3ccccc3Oc3ccccc32)cc1 do in these assays?
VACV Venus inh: 0%; Vaccinia mCherry: -9%; Sm TGR inh: -3%; FMDV inh: -16%; Lassa entry inh: 20%; Marburg entry inh: inconclusive

How did CCCC1OC23CCCCC2C(C#N)(C(=N)O3)C1(C#N)C#N (stereo not drawn) do in these assays?
Sm TGR inh: -20%; FMDV inh: -8%; Lassa entry inh: 4%; Marburg entry inh: 0%

Screening results from PubChem.
